Experiment [1] concerns the target Serine/threonine-protein kinase pim-2 (Homo sapiens) (UniProt Q9P1W9). To be noted: at 1 µM.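 Note: each value is a mean of the inhibition measurements against the kinase.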
In experiment [2] the target is Serine/threonine-protein kinase pim-3 (Homo sapiens) (UniProt Q86V86). To be noted: at 0.1 µM.
Experiment [3] shares this target. The conditions noted are these: at 1 µM.
The target in experiment [4] is T1, MAP kinase-activated protein kinase 5 (Homo sapiens) (UniProt Q8IW41).
T1 sequence (whole entry): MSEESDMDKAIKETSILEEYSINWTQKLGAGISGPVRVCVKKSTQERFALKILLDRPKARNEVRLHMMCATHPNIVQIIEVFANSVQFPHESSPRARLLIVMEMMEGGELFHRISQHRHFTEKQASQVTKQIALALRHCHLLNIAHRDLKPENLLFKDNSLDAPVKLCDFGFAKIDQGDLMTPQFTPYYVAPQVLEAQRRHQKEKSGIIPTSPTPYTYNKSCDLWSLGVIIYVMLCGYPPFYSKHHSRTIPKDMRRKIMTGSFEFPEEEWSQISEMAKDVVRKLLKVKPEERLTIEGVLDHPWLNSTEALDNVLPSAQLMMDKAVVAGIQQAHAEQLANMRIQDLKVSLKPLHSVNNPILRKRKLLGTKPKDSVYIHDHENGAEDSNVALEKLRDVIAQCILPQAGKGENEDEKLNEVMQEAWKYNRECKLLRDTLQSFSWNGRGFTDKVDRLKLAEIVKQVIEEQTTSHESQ
The conditions noted are these: at 0.1 µM.

Experiment [5] has as its target T1, MAP kinase-activated protein kinase 5 (Homo sapiens). The conditions noted are these: at 1 µM.
Experiment [6] has as its target Serine/threonine-protein kinase SIK1 (Homo sapiens) (UniProt P57059). The conditions noted are these: at 0.1 µM.
The target is the same in experiment [7]. The conditions noted are these: at 1 µM.
Experiment [8] has as its target Serine/threonine-protein kinase SIK2 (Homo sapiens) (UniProt Q9H0K1). To be noted: at 0.1 µM.
Experiment [9] shares this target. To be noted: at 1 µM.
In experiment [10] the target is T2, Serine/threonine-protein kinase TBK1 (Homo sapiens) (UniProt Q9UHD2).
T2 sequence (whole entry): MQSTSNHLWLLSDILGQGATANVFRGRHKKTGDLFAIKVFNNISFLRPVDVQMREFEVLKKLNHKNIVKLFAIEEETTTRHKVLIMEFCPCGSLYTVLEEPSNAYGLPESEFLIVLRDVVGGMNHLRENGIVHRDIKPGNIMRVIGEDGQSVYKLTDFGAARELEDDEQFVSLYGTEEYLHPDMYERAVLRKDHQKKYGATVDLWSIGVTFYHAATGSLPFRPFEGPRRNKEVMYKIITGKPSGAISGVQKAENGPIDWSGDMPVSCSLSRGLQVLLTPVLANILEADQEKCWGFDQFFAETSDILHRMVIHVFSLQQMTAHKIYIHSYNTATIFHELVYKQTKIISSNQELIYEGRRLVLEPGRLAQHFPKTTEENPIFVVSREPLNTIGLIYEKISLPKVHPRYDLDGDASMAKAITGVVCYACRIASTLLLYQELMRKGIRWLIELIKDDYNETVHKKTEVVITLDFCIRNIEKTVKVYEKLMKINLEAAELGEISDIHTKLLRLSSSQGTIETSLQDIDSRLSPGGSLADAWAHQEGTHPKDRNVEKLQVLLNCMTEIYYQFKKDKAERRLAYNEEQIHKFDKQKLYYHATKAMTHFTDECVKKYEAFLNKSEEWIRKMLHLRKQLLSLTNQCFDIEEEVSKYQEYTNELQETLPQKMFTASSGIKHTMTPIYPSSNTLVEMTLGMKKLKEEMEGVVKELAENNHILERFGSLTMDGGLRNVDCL
To be noted: at 0.1 µM.

Experiment [11] deals with T2, Serine/threonine-protein kinase TBK1 (Homo sapiens). The conditions noted are these: at 1 µM.
Experiment [12] deals with T3, Testis-specific serine/threonine-protein kinase 1 (Homo sapiens) (UniProt Q9BXA7).
T3 sequence (whole entry): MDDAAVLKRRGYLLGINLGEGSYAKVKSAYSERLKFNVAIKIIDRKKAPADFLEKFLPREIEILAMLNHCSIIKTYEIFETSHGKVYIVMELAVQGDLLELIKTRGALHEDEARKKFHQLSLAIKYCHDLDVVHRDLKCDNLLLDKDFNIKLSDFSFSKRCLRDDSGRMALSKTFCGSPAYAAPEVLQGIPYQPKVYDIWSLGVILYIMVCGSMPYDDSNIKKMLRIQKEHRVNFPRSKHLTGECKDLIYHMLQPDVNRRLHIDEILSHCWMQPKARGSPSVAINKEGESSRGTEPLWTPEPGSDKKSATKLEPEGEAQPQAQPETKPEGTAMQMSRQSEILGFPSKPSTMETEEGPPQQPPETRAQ
To be noted: at 0.1 µM.

Experiment [13] concerns the target T3, Testis-specific serine/threonine-protein kinase 1 (Homo sapiens). The conditions noted are these: at 1 µM.
The target of experiment [14] is T4, Testis-specific serine/threonine-protein kinase 2 (Homo sapiens) (UniProt Q96PF2).
T4 sequence (whole entry): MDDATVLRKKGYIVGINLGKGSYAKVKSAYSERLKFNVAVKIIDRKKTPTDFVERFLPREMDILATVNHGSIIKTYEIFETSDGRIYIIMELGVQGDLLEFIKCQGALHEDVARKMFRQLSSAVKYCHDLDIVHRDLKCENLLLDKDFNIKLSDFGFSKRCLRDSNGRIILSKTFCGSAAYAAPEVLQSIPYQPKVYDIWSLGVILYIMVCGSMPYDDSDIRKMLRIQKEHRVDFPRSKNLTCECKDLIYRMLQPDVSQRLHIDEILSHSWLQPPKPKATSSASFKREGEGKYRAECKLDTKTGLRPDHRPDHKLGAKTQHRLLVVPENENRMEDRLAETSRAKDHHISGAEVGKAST
The conditions noted are these: at 0.1 µM.

Experiment [15] deals with T4, Testis-specific serine/threonine-protein kinase 2 (Homo sapiens). To be noted: at 1 µM.
For experiment [16], the target named is Casein kinase I isoform alpha (Homo sapiens) (UniProt P48729). The conditions noted are these: at 0.1 µM.
Experiment [17] shares this target. To be noted: at 1 µM.
In experiment [18] the target is Casein kinase I isoform gamma-1 (Homo sapiens) (UniProt Q9HCP0). The conditions noted are these: at 0.1 µM.
Experiment [19] has the same target. To be noted: at 1 µM.
The target of experiment [20] is Casein kinase I isoform gamma-2 (Homo sapiens) (UniProt P78368). The conditions noted are these: at 0.1 µM.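 Note: values are mean inhibition figures reported as part of the GSK PKIS dataset.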

Structures are written as SMILES.

Chain of Casein kinase I isoform alpha (Homo sapiens) (P48729 2-337 limits assumed): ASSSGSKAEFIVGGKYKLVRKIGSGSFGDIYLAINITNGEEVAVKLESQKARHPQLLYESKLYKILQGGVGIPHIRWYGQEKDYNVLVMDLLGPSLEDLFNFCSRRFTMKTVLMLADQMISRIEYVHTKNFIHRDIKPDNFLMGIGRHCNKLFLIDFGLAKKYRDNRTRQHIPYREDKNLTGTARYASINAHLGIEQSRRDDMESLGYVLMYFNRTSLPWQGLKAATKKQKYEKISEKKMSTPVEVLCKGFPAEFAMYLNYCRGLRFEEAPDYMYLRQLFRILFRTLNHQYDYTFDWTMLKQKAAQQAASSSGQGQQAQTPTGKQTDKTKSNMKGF
Chain of Serine/threonine-protein kinase SIK2 (Homo sapiens) (Q9H0K1 whole entry, looked up): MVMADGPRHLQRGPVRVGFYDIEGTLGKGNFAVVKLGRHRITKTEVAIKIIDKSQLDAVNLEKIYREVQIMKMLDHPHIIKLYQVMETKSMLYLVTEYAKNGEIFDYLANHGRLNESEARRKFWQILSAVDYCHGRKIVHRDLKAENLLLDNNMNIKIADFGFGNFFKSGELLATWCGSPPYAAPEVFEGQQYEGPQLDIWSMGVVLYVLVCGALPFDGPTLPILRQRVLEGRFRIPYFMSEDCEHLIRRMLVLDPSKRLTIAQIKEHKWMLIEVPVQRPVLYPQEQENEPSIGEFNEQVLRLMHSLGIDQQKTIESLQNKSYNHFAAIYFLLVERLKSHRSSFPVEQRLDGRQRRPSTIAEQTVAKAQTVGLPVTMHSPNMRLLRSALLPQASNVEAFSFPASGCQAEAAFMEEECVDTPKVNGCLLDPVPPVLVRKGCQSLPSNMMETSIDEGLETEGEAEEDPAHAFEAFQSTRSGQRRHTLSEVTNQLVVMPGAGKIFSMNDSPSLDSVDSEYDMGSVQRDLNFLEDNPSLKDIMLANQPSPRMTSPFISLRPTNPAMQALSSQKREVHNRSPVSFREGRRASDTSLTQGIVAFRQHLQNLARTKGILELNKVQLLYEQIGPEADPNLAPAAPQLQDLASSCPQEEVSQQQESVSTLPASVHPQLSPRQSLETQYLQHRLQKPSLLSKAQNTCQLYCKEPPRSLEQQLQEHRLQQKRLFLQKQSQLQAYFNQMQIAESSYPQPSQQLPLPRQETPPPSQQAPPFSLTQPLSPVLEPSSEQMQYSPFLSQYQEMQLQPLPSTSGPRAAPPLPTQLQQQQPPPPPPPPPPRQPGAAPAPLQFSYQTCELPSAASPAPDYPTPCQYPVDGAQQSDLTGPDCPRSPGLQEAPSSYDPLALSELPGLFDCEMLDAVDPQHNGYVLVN
Chain of Serine/threonine-protein kinase pim-2 (Homo sapiens) (Q9P1W9 whole entry, looked up): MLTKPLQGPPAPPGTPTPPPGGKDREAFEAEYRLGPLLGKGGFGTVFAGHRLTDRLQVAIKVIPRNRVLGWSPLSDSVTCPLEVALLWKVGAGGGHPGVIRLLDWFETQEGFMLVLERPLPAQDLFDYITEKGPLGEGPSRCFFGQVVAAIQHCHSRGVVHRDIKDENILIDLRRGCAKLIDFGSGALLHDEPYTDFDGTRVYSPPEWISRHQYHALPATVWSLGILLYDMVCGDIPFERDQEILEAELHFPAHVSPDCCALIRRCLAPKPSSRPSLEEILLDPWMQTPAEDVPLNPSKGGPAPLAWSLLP
Chain of Casein kinase I isoform gamma-2 (Homo sapiens) (P78368 whole entry, looked up, canonical isoform): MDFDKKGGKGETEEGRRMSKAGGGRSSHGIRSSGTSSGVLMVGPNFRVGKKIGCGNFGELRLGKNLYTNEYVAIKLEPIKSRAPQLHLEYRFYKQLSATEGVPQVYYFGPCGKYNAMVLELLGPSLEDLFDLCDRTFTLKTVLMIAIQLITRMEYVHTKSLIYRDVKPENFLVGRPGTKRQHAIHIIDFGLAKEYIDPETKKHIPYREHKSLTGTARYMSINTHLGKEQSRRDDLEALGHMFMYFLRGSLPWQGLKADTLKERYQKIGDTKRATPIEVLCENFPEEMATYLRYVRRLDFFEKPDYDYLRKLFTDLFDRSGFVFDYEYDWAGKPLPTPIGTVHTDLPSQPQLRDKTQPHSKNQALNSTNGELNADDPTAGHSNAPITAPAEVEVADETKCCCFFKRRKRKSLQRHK
Chain of Casein kinase I isoform gamma-1 (Homo sapiens) (Q9HCP0 whole entry, looked up, canonical isoform): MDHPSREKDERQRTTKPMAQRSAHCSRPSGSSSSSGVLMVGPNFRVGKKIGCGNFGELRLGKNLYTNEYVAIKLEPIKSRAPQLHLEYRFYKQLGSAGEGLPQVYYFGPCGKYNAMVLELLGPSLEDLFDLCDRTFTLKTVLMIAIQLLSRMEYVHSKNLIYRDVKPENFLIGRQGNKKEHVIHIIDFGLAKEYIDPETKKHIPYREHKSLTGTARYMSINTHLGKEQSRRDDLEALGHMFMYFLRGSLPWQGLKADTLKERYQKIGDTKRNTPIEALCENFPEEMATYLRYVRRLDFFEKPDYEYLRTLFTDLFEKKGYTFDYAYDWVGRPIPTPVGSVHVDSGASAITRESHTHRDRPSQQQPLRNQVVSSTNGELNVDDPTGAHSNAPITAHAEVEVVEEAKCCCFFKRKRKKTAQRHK
Chain of Serine/threonine-protein kinase SIK1 (Homo sapiens) (P57059 whole entry): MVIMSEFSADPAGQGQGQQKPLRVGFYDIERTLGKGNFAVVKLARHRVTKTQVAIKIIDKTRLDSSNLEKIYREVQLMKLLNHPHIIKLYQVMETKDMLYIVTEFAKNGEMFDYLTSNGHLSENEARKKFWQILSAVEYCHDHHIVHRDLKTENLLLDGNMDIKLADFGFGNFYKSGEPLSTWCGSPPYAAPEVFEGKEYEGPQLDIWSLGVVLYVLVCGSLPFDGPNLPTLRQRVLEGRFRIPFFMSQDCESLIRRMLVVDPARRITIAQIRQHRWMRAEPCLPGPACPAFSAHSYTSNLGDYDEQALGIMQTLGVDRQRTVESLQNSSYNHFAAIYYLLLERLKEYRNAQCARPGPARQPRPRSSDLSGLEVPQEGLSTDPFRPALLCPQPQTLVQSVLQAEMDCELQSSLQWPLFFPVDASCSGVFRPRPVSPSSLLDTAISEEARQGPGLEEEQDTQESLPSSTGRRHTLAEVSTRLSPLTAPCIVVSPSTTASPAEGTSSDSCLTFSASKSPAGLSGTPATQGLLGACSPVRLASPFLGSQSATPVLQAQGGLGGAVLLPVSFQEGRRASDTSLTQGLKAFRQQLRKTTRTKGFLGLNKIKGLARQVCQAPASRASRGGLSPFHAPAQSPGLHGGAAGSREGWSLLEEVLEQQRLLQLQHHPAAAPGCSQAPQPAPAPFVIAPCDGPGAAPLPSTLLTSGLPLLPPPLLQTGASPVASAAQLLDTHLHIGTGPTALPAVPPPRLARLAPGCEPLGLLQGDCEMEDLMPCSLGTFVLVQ

Turning to `COc1ccc(CNC(=O)c2ccc(-c3cc(-c4nnc(C)o4)ccc3C)cc2)cc1`, the inhibition – broadly, the relative decrease from the control value, in per cent – was 3.03% in experiment [1]; 4.73% in experiment [2]; 8.32% in [3]; 2.76% in experiment [4]; 5.41% in experiment [5]; 1.54% in experiment [6]. In addition, the inhibition worked out at 2.92% in experiment [7]; 6.86% in experiment [8]; 6.77% in experiment [9]; 2.25% in [10]; 4.66% in [11]; 3.31% in [12]. For the same molecule, the inhibition in experiment [13] was 6.39%; in experiment [14], 2.67%; in experiment [15] it was 6.58%; in experiment [16], -0.51%; in experiment [17], 2.48%; in experiment [18], 1.07%. The inhibition in experiment [19] is -0.25%; in experiment [20] it was 1.05%.

On to `Nc1nc(-c2cccc(Cl)c2)c(-c2ccc3ncccc3n2)s1`, for which the inhibition was determined as 0.44% in experiment [1]; 1.25% in [2]; 4.87% in [3]; 2.21% in experiment [4]; 4.45% in experiment [5]; 3.24% in experiment [6]. The inhibition is 9.29% in experiment [7]; 4.96% in [8]; 14.6% in experiment [9]; 3.03% in [10]; 4.37% in experiment [11]; 7.29% in [12]. Further, the inhibition in [13] turned out to be 12.9%; in experiment [14] it was 3.52%; in experiment [15], 6.73%; in experiment [16], 1.48%; in [17] it was 5.89%; in experiment [18], 5.14%. Also, the inhibition was 16.6% in [19] and 4.46% in experiment [20].

For `COc1cc(/C=N/Nc2ncnc3[nH]ncc23)ccc1O`, the inhibition in experiment [1] stood at 4.24%; in experiment [2] it was 2.9%; in experiment [3], 21.5%; in experiment [4], 1.2%; in experiment [5] it was 2.2%; in experiment [6] it was 2.8%. The inhibition in [7] amounted to 26.7%; in [8], 8.34%; in experiment [9], 33.1%; in experiment [10], 4.18%; in experiment [11], 21.1%; in experiment [12], 4.57%. For the same molecule, the inhibition was 11.6% in [13]; 3.14% in experiment [14]; 1.44% in [15]; 3.78% in experiment [16]; 13.7% in experiment [17]; 3.68% in experiment [18]. The inhibition was determined as 19% in experiment [19] and 4.88% in experiment [20].

For `CN(C)CCOc1ccc(-c2nc(-c3ccncc3)c(-c3ccc4c(c3)CC/C4=N\O)[nH]2)cc1`, the inhibition in experiment [1] was 0.05%; in [2] it was -0.36%; in experiment [3], 2.58%; in [4], 1.42%; in [5] it was 1.59%; in experiment [6], 2.53%. Further, the inhibition in experiment [7] came to 3.64%; in experiment [8], 6.15%; in experiment [9], 2.63%; in experiment [10], 1.69%; in experiment [11], 3.98%; in [12], 1.85%. Moreover, the inhibition in [13] was found to be 2.25%; in experiment [14], 3.34%; in [15], 2.43%; in [16], 3.41%; in [17] it was 7.2%; in experiment [18], 2.51%. The inhibition in [19] is 4.6%; in experiment [20], 2.26%.

`Cc1ccc(O)cc1Nc1ccnc2cc(-c3ccccn3)ccc12`: the inhibition in [1] was 1.15%; in [2], -0.3%; in experiment [3], -0.17%; in [4], 1.2%; in experiment [5] it was 0.39%; in experiment [6] it was 14.9%. In addition, the inhibition in experiment [7] came out at 48.6%; in experiment [8] it was 6.77%; in [9] it was 23.9%; in experiment [10], 2.89%; in experiment [11], 6.68%; in experiment [12] it was 3.87%. In addition, the inhibition in experiment [13] was 3.16%; in experiment [14], 1.09%; in experiment [15], -1.1%; in [16], 3.78%; in experiment [17], 12.5%; in [18] it was 4.65%. Moreover, the inhibition was 11% in experiment [19] and 2.73% in [20].

For `COC(=O)Nc1nc2ccc(S(=O)(=O)c3ccc(NC(=O)Nc4cc(C(F)(F)F)ccc4F)cc3)cc2[nH]1`, the inhibition in [1] was 0.73%; in experiment [2], -0.65%; in experiment [3], -1.2%; in [4], 0.38%; in experiment [5] it was -0.4%; in [6] it was 2.55%. Moreover, the inhibition in [7] was 3.12%; in experiment [8] it was 0.97%; in experiment [9] it was 0.1%; in [10], 2.66%; in experiment [11] it was 3.98%; in experiment [12] it was 2.57%. The inhibition in experiment [13] was 0.57%; in [14], 0.12%; in [15], -0.82%; in experiment [16] it was 2.65%; in [17] it was 5.12%; in experiment [18] it was 2.34%. Further, the inhibition came out at 2.83% in experiment [19] and 1.08% in experiment [20].

For `CC(=O)NCc1cccc(C#Cc2cncnc2Nc2ccc(OCc3cccc(F)c3)c(Cl)c2)c1`, the inhibition in experiment [1] is 0.6%; in experiment [2] it was -0.57%; in experiment [3], -1.13%; in experiment [4], 0%; in experiment [5] it was 0.14%; in [6], 1.32%. Moreover, the inhibition in experiment [7] is 2.96%; in [8], -1.4%; in experiment [9] it was 5.8%; in experiment [10] it was -0.27%; in [11], 4.8%; in [12], 1.79%. In addition, the inhibition in [13] was 2.15%; in [14], 0.5%; in experiment [15] it was 1.59%; in experiment [16], -1.4%; in experiment [17] it was -0.4%; in [18], 0.6%. Also, the inhibition in experiment [19] was 0.01%; in experiment [20] it was -0.69%.
